# Assay outcomes (PubChem)
# Only some compounds are listed: those with a hit (about 2.8% of all), similar ones and a draw of the others.
# MsrA act = bovine methionine sulfoxide reductase A activation; purified bovine MsrA, absorbance read-out; 360,000 tested, 0.3% active; activation, % at 10.6 µM; in the data active = activation above about 7.5%
# rCAG binder-1 = molecules binding r(CAG) RNA repeats; 370,000 tested, 1.3% active; r(CAG) RNA repeat, TO-PRO-1 dye displacement fluorescence; inhibition, % at 3 µM;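 active = inhibition above the plate cutoff, the mean of all test compounds on that plate plus 3 SD, cut at about 35% in these data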;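 also: higher means more dye released from RNA so lower well fluorescence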
# MsrA inh = inhibits bovine methionine sulfoxide reductase A; purified bovine MsrA, absorbance read-out; inhibition, % at 15.5 µM; 360,000 tested, 0.75% active; in the data active = inhibition above about 4.5%
# sPLA2-III inh = Blocks human group III sPLA2 activity. Q9NZ20. QFRET BODIPY PC-A2 liposome hydrolysis, fluorescence. inhibition, % at 12.2 µM. 370,000 tested, 0.56% active;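 active = inhibition above mean plus 3 SD of compounds lying within the high and low control bounds, cut at about 19% in these data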
# Target sequence (Q9NZ20 whole entry, looked up): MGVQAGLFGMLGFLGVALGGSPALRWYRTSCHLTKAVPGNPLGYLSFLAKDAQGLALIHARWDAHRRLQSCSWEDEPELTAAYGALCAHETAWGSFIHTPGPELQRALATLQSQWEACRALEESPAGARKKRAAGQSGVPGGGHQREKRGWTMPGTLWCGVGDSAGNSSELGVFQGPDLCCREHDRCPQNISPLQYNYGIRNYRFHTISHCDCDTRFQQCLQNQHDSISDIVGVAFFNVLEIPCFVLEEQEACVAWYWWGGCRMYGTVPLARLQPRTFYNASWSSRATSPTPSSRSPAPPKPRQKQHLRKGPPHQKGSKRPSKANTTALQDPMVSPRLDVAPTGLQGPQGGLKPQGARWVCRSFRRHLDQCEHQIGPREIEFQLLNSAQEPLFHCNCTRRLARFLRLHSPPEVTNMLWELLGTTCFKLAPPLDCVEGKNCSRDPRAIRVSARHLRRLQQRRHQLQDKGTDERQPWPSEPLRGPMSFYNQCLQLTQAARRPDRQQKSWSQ
# MsrA inh confirm = bovine MsrA inhibition, confirmed | shares compounds with MsrA inh | purified bovine MsrA, absorbance read-out | inhibition, % at 15.5 µM | 2,300 tested, 41% active | AID 651822; in the data active = inhibition above about 4.5%;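 also: coupled to thioredoxin reductase with NADPH and selenocystamine and DMSO as substrate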
# rCAG bind conf = r(CAG) RNA repeat binding, confirmation; shares compounds with rCAG binder-1; TO-PRO-1 dye displacement fluorescence; inhibition, % at 3 µM; 4,300 tested, 70% active; AID 652065;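 active = inhibition above a per-plate cutoff, the mean inhibition of sample wells plus 3 SD, cut at about 35% in these data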;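 also: loss of TO-PRO-1 fluorescence as compound displaces dye from 1x1 AA loop RNA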
# DNA CAG counter = disrupts DNA CAG TO-PRO-1 complex, flagging rCAG hits; 4,300 tested, 94% active; inhibition, % at 3 µM; d(CAG) DNA oligo TO-PRO-1 dye displacement, fluorescence; shares compounds with rCAG binder-1;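 active = inhibition above its plate's cutoff, the mean test-well inhibition plus 3 SD, cut at about 4.8% in these data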;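 also: hits displace the dye from DNA and so lower well fluorescence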
# DNA CAG DR = disrupts DNA CAG TO-PRO-1 complex in dose response | shares compounds with rCAG binder-1 | DNA CAG/GTC duplex TO-PRO-1 dye displacement fluorescence | IC50, µM | 250 tested, 20% active | AID 686960; in the data active = IC50 below about 10 µM
# dCAG DNA bind = DNA CAG dye complex inhibition, late stage dose response; 30 tested, 80% active; shares compounds with rCAG binder-1; d(CAG) DNA duplex TO-PRO-1 dye displacement, fluorescence; AID 720649; IC50, µM
# rCAG binder-2 = molecules binding r(CAG) RNA repeats, late stage dose response; shares compounds with rCAG binder-1; r(CAG) RNA TO-PRO-1 dye displacement, fluorescence; IC50, µM; 30 tested, 100% active; AID 720651
# Hits are given with their value; – = inactive; · = no result shown. Unless noted, no rule for the calls is given here.
SMILES,MsrA act,rCAG binder-1,MsrA inh,sPLA2-III inh,rCAG bind conf,DNA CAG counter,others
Cc1ccccc1-n1c(O)c(/C=N/NC(=O)c2ccccc2O)c(=O)[nH]c1=S,–,56,–,–,35,9.0,
CCN(CC)c1ccc(N=Cc2c(O)n(-c3cc(OC)ccc3OC)c(=O)[nH]c2=O)cc1,–,–,–,–,·,·,
CC1CCCC(NC(=O)CNC(=S)N2CC3CC(C2)c2cccc(=O)n2C3)C1C (stereo not drawn),–,–,–,–,·,·,
CC(=O)c1ccc2c(c1)C1C(Cl)C(Sc3ccccc3[N+](=O)[O-])CC1C(c1ccccc1[N+](=O)[O-])N2 (stereo not drawn),–,–,5.5,–,·,·,MsrA inh confirm=–
O=C1NC(=O)N(Cc2ccco2)C(=O)/C1=C/C=C/c1ccco1,–,50,–,–,–,14,
Cc1ccc(N2C(=O)NC(=O)/C(=C\C=C\c3ccco3)C2=O)cc1C,–,36,–,–,–,6.2,
Cc1ccc(/C=C2\C(=O)NC(=S)N(c3cccc(F)c3)C2=O)o1,–,45,–,–,49,20,
CC(=NCC1CCCO1)c1c(O)n(-c2ccccc2C)c(=O)[nH]c1=O (stereo not drawn),–,–,–,–,·,·,
COc1cc(N2CCOCC2)ccc1C=C1C(=O)NC(=O)NC1=O,–,–,–,–,·,·,
Cc1ccc(-n2c(O)c(/C=N/N3CCCCC3c3cccnc3)c(=O)[nH]c2=S)cc1 (stereo not drawn),–,–,4.5,–,·,·,
O=C1CC(=O)N(Cc2ccccc2)C(=S)N1,–,72,–,–,–,–,
O=C1CCCN1C(=O)c1cncc(Br)c1,–,–,–,–,·,·,
COC(=O)c1cn(Cc2ccc(F)cc2)c2ccccc12,–,–,–,–,·,·,
CCN(CC)S(=O)(=O)c1ccc(N=Cc2c(O)n(-c3ccccc3)c(=O)[nH]c2=O)cc1,–,–,–,–,·,·,
O=C(N/N=C/c1c(O)n(C2CC2)c(=S)[nH]c1=O)c1ccccc1O,–,38,–,–,–,6.0,
C/C(=N\NC(=O)c1ccncc1)c1c(O)n(Cc2ccccc2)c(=O)[nH]c1=O,–,–,–,–,·,·,
COc1cc(N2CCOCC2)ccc1/C=C1\C(=O)NC(=O)N(Cc2cccs2)C1=O,–,–,6.4,–,·,·,MsrA inh confirm=–
CCOc1ccc(N2C(=O)/C(=C/c3ccc(C)o3)C(=O)NC2=S)cc1,–,36,–,–,45,17,
O=C1NC(=O)C(CCc2ccccn2)(Cc2ccc3c(c2)OCO3)C(=O)N1CCc1ccccc1 (stereo not drawn),–,–,–,–,·,·,
Cc1ccc2c(c1)N(N=O)CCC2,–,–,–,–,·,·,
CC(C)NCC(O)c1ccc(C2CCCC2)cc1 (stereo not drawn),–,–,–,–,·,·,
CC(=NCCCO)c1c(O)n(Cc2ccccc2)c(=O)[nH]c1=O,–,–,–,–,·,·,
COc1ccccc1N1CCN(Cc2c(F)cccc2Cl)CC1,–,–,–,–,·,·,
COc1ccc(C2CC(c3c(O)n(CCc4ccccc4)c(=O)[nH]c3=O)=NN2)cc1OC (stereo not drawn),–,42,–,–,–,8.0,
O=c1oc2ccccc2c(O)c1C(c1ccc([N+](=O)[O-])cc1)c1c(O)c2ccccc2oc1=O,–,96,–,–,94,76,
SMILES,MsrA act,rCAG binder-1,MsrA inh,sPLA2-III inh,rCAG bind conf,DNA CAG counter,others
Cc1nc2ccccc2c(=O)n1-c1ccc(C(=O)O)cc1,–,–,–,–,·,·,
O=C(O)CCC(=O)NCCC1=c2ccccc2=N/C1=C\c1c(O)n(Cc2ccc(F)cc2)c(=S)[nH]c1=O,–,35,–,–,37,13,
O=C(COc1ccc(Cl)cc1)N(c1ccc(Cl)cc1)C1CN2CCC1CC2 (stereo not drawn),–,–,–,–,·,·,
C/C(=N\NC(=O)c1ccccc1O)c1c(O)n(C2CCCCC2)c(=O)[nH]c1=O,–,83,5.0,–,77,34,MsrA inh confirm=6.7;DNA CAG DR=3.1;dCAG DNA bind=2;rCAG binder-2=0.82
Brc1ccc(Oc2cc(Br)c(Br)cc2Br)c(Br)c1,–,–,–,–,·,·,
N#CC1=C(N)Oc2c(c(=O)oc3ccccc23)C1c1cccnc1 (stereo not drawn),–,–,–,–,·,·,
CCc1ccc(C2=NN(CCC(=O)N3CCC4(CC3)OCCO4)C(=O)CC2)cc1,–,–,–,–,·,·,
O=C1NC(=O)C(=Cc2ccc(N3CCOCC3)cc2)C(=O)N1,–,–,6.0,–,·,·,MsrA inh confirm=–
C1=NCCCN2CCCCC12 (stereo not drawn),–,–,–,–,·,·,
Cc1ccc(O)c(C)c1,–,–,–,–,·,·,
CCOC(=O)C1(c2ccccc2)CCN(CCC(C#N)(c2ccccc2)c2ccccc2)CC1,–,–,–,–,·,·,
CCOc1cc(C2C(C#N)=C(N)Oc3c2c(=O)oc2ccccc32)ccc1OC(=O)c1cccs1 (stereo not drawn),–,47,–,–,–,15,
O=C1NC(=O)C(=Cc2ccc(-c3ccc(F)cc3O)o2)C(=O)N1,–,–,–,–,·,·,
CC(=O)N1CCN(c2ccc([N+](=O)[O-])cc2C=C2C(=O)NC(=O)NC2=O)CC1,–,36,–,–,–,–,
C/C(CC(c1ccccc1)c1c(O)c2ccccc2oc1=O)=N\Nc1ccc([N+](=O)[O-])cc1[N+](=O)[O-] (stereo not drawn),–,–,–,–,·,·,
CC(C)c1ccc(C(c2c(O)c3ccccc3oc2=O)c2c(O)c3ccccc3oc2=O)cc1,–,94,–,–,95,82,
c1ccc2c(CCNC3CCCCC3)c[nH]c2c1,–,–,–,–,·,·,
CN1C(=O)/C(=C/C=C/c2ccco2)C(=O)NC1=S,–,35,–,–,–,7.8,
O=C1NC(=O)N(Cc2ccccc2)C(=O)/C1=C\C=C\c1ccco1,–,55,–,–,–,6.5,
CN(C)c1ccc2c(c1)N=C(c1ccco1)OP2(=S)N1CCOCC1 (stereo not drawn),–,–,–,–,·,·,
